Assay results reported in PubChem BioAssay (NCI).
About 83,000 compounds went through this panel and 20% of them were active in at least one assay; those are over-represented in the sample as a whole.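 Testing used 96-well plates and a 48-hour single-concentration exposure. Example: -40 means 40% of the starting cells died.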 A number with no mark means an inactive call. Calls of active or inactive are those of the source. How the source made its calls: active means growth percent below 10; inactive means the rest.

Assays:
Experiment in all cases: NCI-60 one-dose screen, 48 h (100 = growth as untreated, 0 = no growth, -100 = all killed)
Details in all cases: 10 µM unless noted
NCI-H23 lung = test system: NCI-H23 lung
NCI-H226 lung = test system: NCI-H226 lung
NCI-H322M lung = test system: NCI-H322M lung
HOP-62 NSCLC = test system: HOP-62 NSCLC
NCI-H460 lung = test system: NCI-H460 lung
NCI-H522 lung = test system: NCI-H522 lung
A549/ATCC NSCLC = test system: A549/ATCC NSCLC
786-0 renal = test system: 786-0 renal
COLO 205 colon = test system: COLO 205 colon

Structure (SMILES)	growth (NCI-H23 lung)	growth (NCI-H226 lung)	growth (NCI-H322M lung)	growth (HOP-62 NSCLC)	growth (NCI-H460 lung)	growth (NCI-H522 lung)	growth (A549/ATCC NSCLC)	growth (786-0 renal)	growth (COLO 205 colon)
CCNC(=O)N1CCc2cc(OC)c(OCCc3ccc(OC)cc3)cc2C1c1ccc([N+](=O)[O-])cc1C (stereo unspecified)	21.2%	38%	45.4%	25.9%	2.37% (active)	-8.41% (active)	11.7%	18.2%	25.8%
Cc1cc(C)c2sc(=O)n(Cc3nnc(SCCC(=O)O)o3)c2n1	101%	94.5%	98%	98.2%	105%	100%	104%	104%	124%
COc1ccc(-n2c(SCc3nnc(NC(=O)c4ccc(Br)cc4)s3)nc3cc(OC)c(OC)cc3c2=O)cc1	92.5%	74%	85.5%	92.3%	93.5%	89.2%	102%	105%	104%
CCOC(=O)c1c(Nc2ccccc2)nn2c(-c3ccc(Cl)cc3)ccnc12	73.4%	58.6%	86.5%	56.7%	44.1%	79.7%	70.4%	64.7%	82.1%
Cc1ccc(C(=O)NN2C(=O)/C(=C/C=C/c3ccco3)SC2=S)cc1	96.7%	96.1%	85.4%	105%	88.3%	83.5%	82.4%	106%	126%
O=C(CN1CCN(c2cc(=O)n(-c3ccccc3)c3ccccc23)CC1)Nc1nc(-c2ccc(Cl)cc2)cs1	49.8%	47.4%	89.1%	65.8%	54.8%	56.3%	52.6%	67.6%	57.3%
NS(=O)(=O)c1ccc(Nc2cc(-c3ccccc3)nc(SCC(=O)c3ccccc3)n2)cc1	92.5%	92.8%	90.4%	106%	103%	98.6%	98.8%	96.9%	116%
Cc1cc2ncc(-c3cc4ccccc4c(N4CCN(C)CC4)n3)nc2cc1C	70.7%	91.9%	47.7%	82.9%	-77.9% (active)	75.5%	54%	61.3%	-57.9% (active)
Cc1ccc(C2=NN(C)C(=O)C3(CCCC3)C2)cc1	106%	105%	103%	114%	112%	103%	99.5%	103%	115%
NC(N)=Nc1ccc(Oc2cccc(Nc3ccc(Br)c(C(F)(F)F)c3)c2)cc1	13.8%	39.2%	44.8%	-37.1% (active)	-66.9% (active)	15%	33.7%	32.7%	-31.2% (active)
Cc1cc(-c2ccc(Cl)cc2)n(Cc2nnc(SCC(=O)Nc3ccc(S(N)(=O)=O)cc3)n2-c2ccc([N+](=O)[O-])cc2)n1	90.2%	85.1%	96%	104%	67.1%	90%	84.3%	109%	97%
COc1cc(OC)c(S(N)(=O)=O)cc1C(=O)/C=C/c1ccc(C)cc1	8.61% (active)	-2.47% (active)	34.6%	11.9%	-3.51% (active)	11%	22.5%	19.9%	17%
CC(C)(C)c1ccc(CC(=O)Nc2sc3c(c2C(N)=O)CCC(=O)C3)cc1	7.26% (active)	11.4%	44%	30.5%	6.79% (active)	-49.3% (active)	17.1%	29.1%	-34.4% (active)
Cc1cc(C)cc(C(=O)Nc2cccc(C#Cc3cccc4[nH]nc(N)c34)c2)c1	76.6%	67.3%	88.4%	67%	50.7%	23.6%	54.8%	89.9%	77.9%
Cc1ccc(CSc2nc(-c3ccc(Cl)cc3)c(C#N)c(N3CCOCC3)n2)cc1	95%	94.4%	103%	110%	96.2%	78.4%	91.8%	87.5%	125%
CCO/C=N/C1=C(C#N)C(c2ccc(Cl)cc2)c2sc3c(CC)cccc3c2O1 (stereo unspecified)	22%	54.7%	43.3%	45.1%	9.19% (active)	7.65% (active)	30%	41.9%	14%
COc1ccc(C(=O)Nc2ncc(Cc3ccccc3Cl)s2)cc1	17.9%	31.7%	54.3%	39.2%	2.79% (active)	-37.3% (active)	24.3%	28.9%	-48.3% (active)
CCNC(=O)N1CCc2cc(OC)c(OCCc3ccc(OC)nc3)cc2C1c1ccc(OC)cc1C (stereo unspecified)	44.8%	38.5%	55.6%	31%	3.64% (active)	19.4%	30.4%	22.9%	29.3%
CCN(CC)CCn1c2ccc(O)cc2c2sc3cc(OC)ccc3c(=O)c21	28.5%	72.6%	26.2%	26.2%	1.49% (active)	30.1%	13.2%	33.3%	17.9%
COc1ccccc1-n1cc(C#N)c(N)c1C(=O)c1ccc(Br)cc1	87.8%	94.4%	96.7%	63.5%	79.7%	48.7%	78.6%	91.9%	76.5%
Cc1nn(-c2ccccc2)c2ncnc(N/N=C/c3ccccc3)c12	97.3%	78.3%	95%	116%	95.6%	85.8%	92.4%	84.6%	104%
Nc1nc(-c2cccc([N+](=O)[O-])c2)c(N=Nc2ccc(Br)cc2)s1	-65% (active)	-39.2% (active)	-25.4% (active)	-68.1% (active)	-61% (active)	-48.6% (active)	-20.3% (active)	-96.4% (active)	-2.36% (active)
c1cc(-c2nc3ccc4[nH]ncc4c3c3c2CCCC3)[nH]n1	54.8%	74.9%	76.6%	68.6%	38.8%	30.9%	48.1%	64.7%	54.1%
CN1CCN(Cc2ccc(NC(=O)c3cncc(C#Cc4cnn5cccnc45)c3)cc2C(F)(F)F)CC1	-23.1% (active)	-14% (active)	19.8%	10.2%	3.16% (active)	-58.7% (active)	5.71% (active)	27.1%	-56.6% (active)
O=C(Nc1cccc(Cl)c1)Nc1nc2ccc([N+](=O)[O-])cc2o1	12.6%	29%	17.4%	22.2%	7.51% (active)	-0.721% (active)	17.2%	28%	-5.17% (active)
CN(C)CCCOc1ccc2c(c1)CN(C(=O)c1cc(C(=O)N3Cc4cccc(F)c4C3)ccc1O)C2	102%	97.2%	105%	120%	105%	97.7%	101%	108%	109%
C#CCC#CCN1CCC[C@H]1C(=O)NCC(=O)OC	96.7%	104%	101%	104%	112%	100%	97.6%	101%	114%
CCNC(=O)N1CCc2cc(OC)c(OCCc3ccc(OC)nc3)cc2C1c1ccc(C)cc1C (stereo unspecified)	13%	33.2%	38%	21.8%	1.74% (active)	-34% (active)	4.74% (active)	6.15% (active)	7.67% (active)
C=C(C=O)[C@@H]1CC[C@]2(CO)CC[C@]3(C)[C@H](CC[C@@H]4[C@@]5(C)CCCNC(C)(C)[C@@H]5CC[C@]43C)[C@@H]12	63.5%	76.5%	95.8%	88.9%	86%	77.6%	81.1%	94.3%	77.3%
